Screening data as filed in PubChem.
The full list was thinned out, with hits kept by preference.
ROS inducer: cancer cell ROS induction; AID 624156; U2OS ROS induction, H2DCF-DA fluorescence; ROS induction (% of piperlongumine), % at 10 µM; hit rate 2% among 46,000; in the data active means ROS induction above about 79%, passing the limit was not always enough;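 further: 0% = DMSO vehicle median and 100% = reference compound median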
YB-1 expr inh: YB-1 expression inhibition. hit rate 0.37% among 30,000. delta delta Cp (YB-1 minus CDIP) (test concentration not listed). AID 434959. U2OS, qRT-PCR YB-1 vs CDIP delta delta Cp, 16 h; active compounds read high; zero = DMSO, each unit about twofold;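 active means delta delta Cp rounded down to an integer at or above 3, about 3 SD of DMSO wells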;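 further: higher means less YB-1 transcript or more CDIP transcript relative to DMSO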
NOMO-1 viab: STK33 inhibitor candidate reducing NOMO-1 cell viability. hit rate 7.5% among 37,000. inhibition, % (test concentration not listed). NOMO-1 AML viability, CellTiter-Glo luminescence, 72 h; in the data active means inhibition above about 80%
PD-1 reversal: reversal of PD-1 mediated T-cell inhibition | primary human CD4 T cells, PD-L1 beads, CellTiter-Glo 96 h | activation, % (no concentration beside the values) | 29,000 tested, under 10 active; call rule not given here;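 further: 0% = median vehicle wells and 100% = positive control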
Starred values were filed as active, the others as inactive; ? = inconclusive; · = no result shown.

SMILES	ROS inducer	YB-1 expr inh	NOMO-1 viab	PD-1 reversal
C[C@@H]1CN([C@H](C)CO)C(=O)Cc2cc(NC(=O)Nc3ccc(C(F)(F)F)cc3)ccc2O[C@H]1CN(C)Cc1ccc(Cl)c(Cl)c1	-7	0.24	31	1
C[C@H]1CN([C@@H](C)CO)C(=O)Cc2cc(NC(=O)C3CCCCC3)ccc2O[C@@H]1CN(C)Cc1ccc(-c2ccccc2)cc1	17	-0.067	55	·
N#CCCN(CCC#N)C(=O)c1ccco1	4	·	27	1
O=C(CN(C1=NC2CS(=O)(=O)CC2S1)c1ccc(F)cc1)Nc1ccccc1C(F)(F)F (configuration not stated)	-8	·	·	·
CCOC(=O)C1=C(C)NC(C)=C(C(=O)OC)C1c1cccc(Cl)c1Cl (configuration not stated)	0	0.1	27	·
CCCCCCC/C=C/C(=O)CCc1ccc(O)c(OC)c1	-2	0.27	116*	0
Cc1ccccc1OCC(=O)Nc1cccc(-c2nc3ccccc3s2)c1	-4	·	-17	2
CCCCC(=O)/C=C/n1c(=S)oc2ccccc21	19	-0.18	133*	0
CC1OC(OC(=O)C2=CC3(O)CC(C)(C)CC34C(C)CCC24)C(O)C(O)C1O (configuration not stated)	-12	0.37	-7	3
C=CCN1C(=O)/C(=C/c2cc(C)n(CCOC)c2C)C(=O)NC1=S	102*	-0.023	10	2
C[C@H]1CN([C@@H](C)CO)C(=O)c2cc(NC(=O)NC3CCCCC3)ccc2O[C@@H]1CN(C)Cc1ccccc1	13	0.18	-1	1
C[C@@H]1CN([C@@H](C)CO)C(=O)c2cccc(NC(=O)c3ccc(-c4nccs4)cc3)c2O[C@@H]1CN(C)Cc1ccc(C(=O)O)cc1	51	-0.19	-19	·
CCc1cc(-c2n[nH]c(C(=O)O)c2-c2nc(C)cs2)c(O)cc1O	-7	·	8	-1
COC(=O)c1cccc2[nH]ncc12	-4	·	·	·
C[C@@H]1CN([C@@H](C)CO)C(=O)Cc2cc(N(C)C)ccc2O[C@@H]1CN(C)Cc1ccc(Oc2ccccc2)cc1	5	0.4	106*	·
CCC(Sc1nnc(C)n2c1cc1oc(C)cc12)C(=O)Nc1cccc(OC)c1 (configuration not stated)	96*	·	·	·
CCOC(=O)CSc1ncc(-c2ccccc2)nn1	-4	·	-22	1
C[C@H]1CN([C@@H](C)CO)C(=O)Cc2cc(NC(=O)Cc3ccccc3)ccc2O[C@H]1CN(C)Cc1ccc(Oc2ccccc2)cc1	64	-0.034	59	-2
O=C(CCN1C(=O)C2C3c4ccccc4C(c4ccccc43)C2C1=O)Oc1cccc2cccnc12 (configuration not stated)	·	·	118*	-16
COc1ccc(CN(C)C[C@@H]2Oc3c(NC(=O)C4CCCCC4)cccc3C(=O)N([C@@H](C)CO)C[C@H]2C)cc1	15	-0.29	98*	-7
Cc1ccc(/C=N/NC(=O)CCCCC(=O)NO)o1	-4	0.51	·	·
CS(=O)(=O)N(CC(=O)Nc1ccc(F)cc1F)c1ccc(Br)cc1	-6	·	-4	0
CCCCCCCCNC(C)C(O)c1ccc(SC(C)C)cc1 (configuration not stated)	-3	-0.12	120*	·
Cn1c(=O)c2c(nc(NCC(O)c3ccccc3)n2Cc2ccc(F)cc2)n(C)c1=O (configuration not stated)	23	·	95*	-7
CCC(C)Cn1c(CCCO)nc2ccccc21 (configuration not stated)	41	·	6	1
SMILES	ROS inducer	YB-1 expr inh	NOMO-1 viab	PD-1 reversal
C/C=C(/C)C(=O)O[C@H]1CC(C)(C)C[C@H]2C3=CCC4[C@@]5(C)CC[C@H](O[C@@H]6O[C@H](C(=O)O)[C@@H](O[C@@H]7O[C@H](CO)[C@H](O)[C@H](O)[C@H]7O[C@@H]7O[C@H](CO)[C@@H](O)[C@H](O)[C@H]7O)[C@H](O)[C@H]6O[C@@H]6O[C@@H](C)[C@H](O)[C@@H](O)[C@H]6O)C(C)(C)C5CC[C@@]4(C)[C@]3(C)C[C@@H](O)[C@@]12CO (some centres not stated)	-43	-1.1	119*	-15
C[C@@H]1CN([C@H](C)CO)C(=O)Cc2cc(NC(=O)Nc3cccc4ccccc34)ccc2O[C@@H]1CN(C)Cc1ccc(Cl)c(Cl)c1	52	-0.12	115*	-1
C[C@H](CO)N1C[C@H](C)[C@H](CN(C)Cc2ccc(C(F)(F)F)cc2)Oc2c(NC(=O)Nc3ccc(C(F)(F)F)cc3)cccc2C1=O	8	0.011	110*	-5
C[C@H](CO)N1C[C@H](C)[C@@H](CN(C)Cc2ccc(-c3ccccc3)cc2)Oc2ccc(N(C)C)cc2C1=O	94*	0.12	24	-2
CCc1cc(=O)oc2c(C)c(O)ccc12	-4	·	·	·
O=C(NCc1ccco1)C1CC(c2ccccc2O)=NO1 (configuration not stated)	·	·	19	·
C[C@H](CO)N1C[C@H](C)[C@@H](CN(C)S(=O)(=O)c2cccs2)Oc2c(NC(=O)Nc3ccc(C(F)(F)F)cc3)cccc2C1=O	12	0.33	45	2
C[C@H]1CN([C@@H](C)CO)C(=O)Cc2cc(NC(=O)CCCCCC(=O)Nc3ccccc3N)ccc2O[C@@H]1CN(C)Cc1ccc(Cl)c(Cl)c1	25	-0.72	92*	0
N#Cc1c(C(F)(F)F)cc(-c2cccs2)nc1SCC(=O)c1ccccc1	747*	·	·	·
O=C(Nc1ccccc1)Nc1ccc2nnsc2c1	-1	-0.53	83*	1
COc1ccc([Si](C)(C)[C@@H]2[C@@H](CCO)O[C@]3(C(=O)N(Cc4ccc(N5CCC5=O)cc4)c4ccccc43)[C@H]2C)cc1	128*	0.026	·	·
COc1ccc(S(=O)(=O)Nc2ccc3c(c2)C(=O)N([C@H](C)CO)C[C@@H](C)[C@H](CN(C)Cc2ccc(C(=O)Nc4ccccc4N)cc2)O3)cc1	3	-0.034	-1	2
CCOC(=O)CSc1nc(N)c2c3c(sc2n1)COC(C)(C)C3	18	·	105*	-2
CN1CCc2nc(SCC(=O)Nc3ccc(C(C)(C)C)cc3)c(C#N)cc2C1	41	·	?	-8
O=C(Cn1cc(C(=O)C2CC2)c2ccccc21)NCc1cccs1	-6	·	·	·
CC1C2CC(C(S(=O)(=O)N3CCOCC3)C2=O)C1(C)C (configuration not stated)	115*	-0.19	12	0
C[C@H]1CN([C@@H](C)CO)C(=O)c2cc(NC(=O)Nc3cccc4ccccc34)ccc2O[C@@H]1CN(C)Cc1ccncc1	28	0.19	7	-2
O=C(CS(=O)c1ccccc1[N+](=O)[O-])Oc1ccc(Cl)cc1Cl (configuration not stated)	64	·	69	-4
C[C@@H]1CCCCO[C@@H](CN(C)C(=O)C2CCCCC2)[C@@H](C)CN([C@H](C)CO)C(=O)c2cc(NC(=O)Nc3cccc4ccccc34)ccc2O1	102*	-0.12	33	-1
